Only some compounds are listed: those with a hit (about 0.93% of all), similar ones and a draw of the others.
HIV TAR-Tat = HIV-1 TAR-Tat binding disruption | 100,000 compounds, 0.6% hits | HIV-1 TAR RNA, Tat peptide displacement FRET; active compounds read high | AID 1259389 | z-score (test concentration not listed); active = z-score of 3 or more in at least 2 runs
CDC25B CDK2 inh = human CDC25B-CDK2/CyclinA binding inhibition; HTRF CDC25B-CDK2/CyclinA binding, anti-His/anti-Flag; active compounds read high; z-score (no concentration beside the values); 94,000 compounds, 0.72% hits; AID 1259370; in the data active = z-score above about 3.2
The depositor's hits bear a star; . = no result shown.

SMILES	HIV TAR-Tat	CDC25B CDK2 inh
O=C(Nc1cccnc1)c1nn(-c2ccc(F)cc2)ccc1=O	0.05	2.3
COC(=O)c1[nH]c2sc3c(c2c1-n1cccc1)CCCC3	1.6	13*
O=C(Cn1c(=O)c2cccn2c2ccc(F)cc21)NCCc1cccs1	-0.7	.
O=C(Cc1ccccc1)Nc1nc2nc(-c3ccccc3)cc(=O)n2[nH]1	-1	-2.2
CC1CCCN(c2cc(NCCN(C)C)c3c4c(onc24)-c2ccccc2C3=O)C1 (stereo unspecified)	2.5	-2.3
FC(F)(F)c1cccc(-c2ccc(-c3nn4c(-c5ccco5)nnc4s3)o2)c1	.	1.4
O=C(c1cc2c(=O)n3ccccc3nc2s1)N1CCN(C(c2ccccc2)c2ccccc2)CC1	-1.9	-0.77
COc1ccc(-c2nnc3c4cc5c(cc4n(Cc4ccccc4)cc2-3)OCCO5)cc1OC	0.88	2
CCCC(C)N1CCN(S(=O)(=O)c2ccc(-c3cc(C(F)(F)F)on3)s2)CC1 (stereo unspecified)	1	.
CCCn1c(NCc2ccco2)nc2ccccc21	1	-0.65
CCOc1cccc(-c2nc3c(c(=O)[nH]2)Cc2c(ccc4ccccc24)O3)c1	-0.21	-1.4
Cc1noc2ncnc(NCCCN(Cc3ccccc3)C(C)C)c12	0.74	.
CCOC(=O)C1=C(C(=O)OCC)SC(=C2C(=S)C(C)(C)Nc3ccc(C)cc32)S1	1.2	19*
NNC(=O)Cc1csc(-c2cccc(-n3cccc3)c2)n1	.	17*
Cc1ccn2c(=O)c(C(=O)NCc3ccncc3)c(O)nc2c1	-1.8	-2.5
CCCN(CCC)C(=O)Nc1cn(CC(C)C)c(=O)c2ccccc12	1.9	.
O=C(O)c1cc(Nc2nc(-c3cccnc3)cs2)ccc1O	4.4*	-5.7
CCN1CCN(c2cc(NC3CCCCC3)c3c4c(onc24)-c2ccccc2C3=O)CC1	4.3*	-0.46
O=C(O)CCc1nc2ccc(C(=O)O)cc2[nH]1	0.63	0.54
CSc1sc(C(=O)NC(=O)Nc2ccc(Cl)cc2)c2c1-c1nocc1CC2	.	13*
O=C(CSc1ccsc1[N+](=O)[O-])Nc1cc(F)ccc1F	4.2	-4.8
O=C1C2C(c3ccccc3)OC3(C(=O)c4ccccc4C3=O)C2C(=O)N1c1ccc(F)c(Cl)c1 (stereo unspecified)	1.4	0.7
NS(=O)(=O)c1ccc(Nc2cc(-c3ccco3)cs2)cc1	.	17*
O=S(=O)(NC1CCCCC1Nc1ccc(F)cc1)c1ccccc1 (stereo unspecified)	2.9	8.6*
CCOC(=O)C(=O)Nc1nnc2n1CCCS2	1.9	.
SMILES	HIV TAR-Tat	CDC25B CDK2 inh
COc1ccc(-c2nc(SCc3cc(=O)n4c5c(sc4n3)CCCC5)n[nH]2)cc1	-0.2	.
O=C(CN1C(=O)c2cccnc2Sc2ccccc21)NCCc1c[nH]c2ccccc12	-0.1	.
Cc1cccc(C2Nc3cccc4cccc(c34)N2)c1	4.3	0.56
Oc1cc(O)c2c(c1)O[C@H](c1ccc(O)c(O)c1)[C@H](O)C2	24*	.
Cc1ccc(S(=O)(=O)Nc2ccc3c(c2)ncn3-c2ccccc2)cc1	.	-0.26
CC(=O)Nc1ccc(-n2nncc2-c2ccco2)cc1	1.3	.
CC(C)Cn1cc(NC(=O)NCCCN2CCCC2)c2ccccc2c1=O	1	.
O=C(NN1CCOCC1)c1ccc(Oc2ccc(Cl)cc2)c([N+](=O)[O-])c1	.	-0.76
O=c1[nH]c2ccc(NCc3ccccn3)cc2[nH]1	-6.5	13*
O=C1c2ccc(-c3nc4ccccc4c(=O)o3)cc2C(=O)N1c1ccc(Cl)cn1	.	0.52
CC1(C(=O)O)NCCc2c1[nH]c1ccccc21 (stereo unspecified)	-2.2	10*
Cc1cc2nc(CSc3ccc(N)cc3)c(=O)[nH]c2cc1C	19*	.
Cc1oc2ccc(NS(=O)(=O)c3ccc(Cl)cc3)cc2c1C(=O)O	23*	3.9
CN(C)c1ccc(C(=O)NCCCCCC(=O)NO)cc1	10*	.
O=C(CSc1ccccc1)Nc1nc2ccc(Cl)cc2o1	-0.43	.
COc1ccc(C2CC(=O)N3CN(C(C)c4ccccc4)CSC3=C2C#N)cc1 (stereo unspecified)	-1.9	5.3*
O=C(Nc1nnc(-c2ccc3c(c2)CCCC3)o1)c1ccc2c(c1)OCCO2	0.97	.
COc1ccc(Br)cc1C1CC(=O)N2CN(c3ccccc3)CSC2=C1C#N (stereo unspecified)	-1.9	7.6*
CCN(Cc1ccccc1)C(=O)CSc1nncn2c1cc1occc12	6.7*	.
Cc1ccc(C2CC(=O)N3CN(Cc4cccnc4)CSC3=C2C#N)cc1 (stereo unspecified)	0.43	5.2*
CC1CCN(c2cc(C(=O)O)c3cc(N)ccc3n2)CC1	-6.2	.
CCOc1ccc(C2CC(=O)N3CN(C(C)c4ccccc4)CSC3=C2C#N)cc1 (stereo unspecified)	3.2	5.3*
CCN1CCN(c2ncnc3onc(-c4ccc(F)cc4)c23)CC1	-0.58	.
CC(Oc1ccc(O)cc1)(P(=O)(O)O)P(=O)(O)O	26*	.
CCn1c(SCc2ccccc2F)nnc1-c1ccc2c(c1)OCCCO2	1.8	.
SMILES	HIV TAR-Tat	CDC25B CDK2 inh
CCc1ccccc1Nc1nc(-c2sc(N)nc2C)cs1	-7	2.6
O=C(O)c1cc(-c2cccc(O)c2)nc2n[nH]c(-c3ccc(Cl)cc3)c12	3.5	.
Cc1ccc(Cl)cc1-n1nnc(-c2nc(-c3ccc(Cl)cc3)no2)c1N	0.53	.
Cc1ccc(S(=O)(=O)Nc2ccc(Cl)c3cccnc23)cc1	2.3	0.07
O=C(C1CCN(c2nc3cccnc3s2)CC1)N1CCCC1	0.78	.
N#CC1=C2SCN(Cc3ccccc3)CN2C(=O)CC1c1cccc(Br)c1 (stereo unspecified)	-0.65	2.9
N#CC1=C2SCN(C3CCCCC3)CN2C(=O)CC1c1ccc(F)cc1 (stereo unspecified)	1.4	0.26
Cn1c(C(=O)NCc2ccccn2)cc2c(=O)n3ccccc3nc21	.	-0.05
CCC(C)N1CCN(S(=O)(=O)c2ccc3c(c2)NC(=O)CO3)CC1 (stereo unspecified)	1.8	.
Cn1cnc2cc(Nc3nnc(-c4ccc(Cl)cc4)c4ccccc34)ccc21	.	-0.73
COc1ccc(-c2nc3sccn3c2Nc2cc(C)ccc2C)cc1	-0.3	-1.3
Cc1sc(-c2c[nH]c3ccccc23)nc1-c1c[nH]c2ccccc12	.	18*
COc1ccc(OC)c(NC(=O)N2CCSc3ccccc32)c1	1.5	.
Nc1ccc(O)c2c1C(=O)c1c(N)ccc(O)c1C2=O	.	-2.6
Oc1ccccc1CN(Cc1ccccc1)Cc1ccccc1	0.39	-0.68
Cc1ccc(C)n1-c1ccc(Cl)c(C(=O)O)c1	16*	0
CC(=O)Oc1cc2c(C(=O)NC3CCS(=O)(=O)C3)c(C)oc2c2ccccc12 (stereo unspecified)	-7.7	10*
Cc1ccc(CSc2nc3c(c(=O)[nH]2)C(c2ccc(O)c(O)c2)CC(=O)N3)cc1 (stereo unspecified)	12*	0.11
Cc1nc(-c2c(-c3ccccc3)noc2C)cs1	.	-2.4
CCOc1cc(C2C3=C(CCCC3=O)N(C)C3=C2C(=O)CCC3)cc(Cl)c1O	0.39	-0.94
CN(CC1COc2ccccc2O1)C(=O)Cn1cnc(S(=O)(=O)N2CCCCC2)c1 (stereo unspecified)	1.2	.
